Rows were chosen to be rich in hits. Some 27% of all compounds tested hit in one or more screens of this group.
CYP2C9 inhib – inhibitors of human CYP2C9; actives 20% (n = 96,000); CYP2C9 Supersomes, luciferin-H conversion, luminescence; AID 777; inhibition, % at 5 µM;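 active = blocking of liver enzyme CYP2C9 beyond about 50% at 5 µM, limit read from the data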
sEH activator – soluble epoxide hydrolase (human) activation. P34913. purified human sEH enzymatic activity, activator screen. activation, % at 2 µM. actives 0.04% (n = 91,000). AID 717; in the data active = activation above about 37%
Target sequence (P34913 whole entry, looked up): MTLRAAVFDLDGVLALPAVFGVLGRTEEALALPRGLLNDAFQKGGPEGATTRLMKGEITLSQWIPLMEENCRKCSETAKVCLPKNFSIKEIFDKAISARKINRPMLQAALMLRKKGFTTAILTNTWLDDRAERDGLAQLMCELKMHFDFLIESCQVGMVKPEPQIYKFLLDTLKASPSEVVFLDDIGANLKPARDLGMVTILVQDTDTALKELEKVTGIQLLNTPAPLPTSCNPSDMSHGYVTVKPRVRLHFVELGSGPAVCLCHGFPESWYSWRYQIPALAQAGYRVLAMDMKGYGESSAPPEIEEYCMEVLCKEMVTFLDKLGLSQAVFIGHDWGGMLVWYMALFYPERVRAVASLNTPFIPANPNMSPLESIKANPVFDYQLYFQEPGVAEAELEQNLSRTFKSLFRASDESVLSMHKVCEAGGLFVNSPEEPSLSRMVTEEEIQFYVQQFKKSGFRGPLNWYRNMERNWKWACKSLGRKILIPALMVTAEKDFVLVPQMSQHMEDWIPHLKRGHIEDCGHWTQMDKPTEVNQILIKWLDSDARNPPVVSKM
CYP2C9 act – increases human cytochrome P450 2C9 activity; P11712; recombinant CYP2C9, luciferin-H conversion, luminescence; stronger effect = higher value; factor 1 = untreated enzyme, 0 = blocked; activation factor at 5 µM; actives 1.4% (n = 96,000); AID 1024;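 active = activation factor of 2 or more for CYP2C9 at a 5 µM dose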;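 note: 0 = sulfaphenazole-blocked wells and 1 = vehicle-only wells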
CYP2C19 activ – activators of human cytochrome P450 2C19; P33261; recombinant CYP2C19, luciferin-H EGE luminescence; stronger effect = higher value; 0 = fully inhibited enzyme, 1 = untreated enzyme; activation factor at 5 µM; 96,000 tested, under 10 active; AID 1025;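 active = activation factor of at least 2 at 5 µM in the primary screen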;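 note: 0 = wells with 2.5 mM tranylcypromine and 1 = vehicle-only wells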
CYP2C19 inhib – inhibitors of human CYP2C19; inhibition, % at 5 µM; P33261; CYP2C19 Supersomes, luciferin-H EGE luminescence, 30 min; actives 21% (n = 96,000);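 active = CYP2C19 inhibition above a set limit at 5 µM in the primary screen, cut at about 50% in these data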;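 note: plate controls were negative control wells for no effect and 2.5 mM tranylcypromine positive control for full effect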
sEH inh – inhibitors of human soluble epoxide hydrolase. P34913. recombinant human sEH enzymatic activity assay. inhibition, % at 2 µM. actives 0.34% (n = 91,000). AID 707; in the data active = inhibition above about 80%
* = called active by the depositor; x = not tested or not shown.

SMILES | CYP2C9 inhib | sEH activator | CYP2C9 act | CYP2C19 activ | CYP2C19 inhib | sEH inh
COc1ccccc1-c1nn2c(-c3ccc(C(C)(C)C)cc3)nnc2s1 | 56* | x | 0.4 | 1 | -2 | x
CCOC(=O)C(Cc1c[nH]c2ccccc12)NC(=O)CNC(C)=O (centres undefined) | 5 | -2 | 0.9 | 1 | 2 | 2
CC(C)C1O/C(=N/C(=O)Nc2ccc(Cl)c(Cl)c2)NC1=O (centres undefined) | 7 | -2 | 0.9 | 0.9 | 7 | 0
CCOC(=O)C1=C(C)Nc2nc(SCC)[nH]c(=O)c2C1c1ccncc1 (centres undefined) | 64* | -4 | 0.4 | 0.2 | 84* | 4
CCCCn1c(-c2ccsc2)nc2c1c(=O)[nH]c(=O)n2CCC | 23 | 2 | 0.8 | 0.8 | 17 | -5
Cc1ccc(C2C(C(=O)c3cccs3)=C(O)C(=O)N2CCN2CCOCC2)o1 (centres undefined) | -17 | 10 | 1.2 | 1.2 | -17 | -11
CC(=O)c1cc2c(cc1NS(=O)(=O)c1ccc(C)cc1)OCCO2 | -17 | -21 | 1.2 | 0.6 | 43 | 25
O=S(=O)(NCCc1ccccc1)c1cccc(S(=O)(=O)N2CCOCC2)c1 | 61* | -6 | 0.4 | 0.1 | 89* | 9
CN(Cc1c(F)cccc1Cl)c1nnnn1-c1ccccc1 | 35 | 11 | 0.7 | 0 | 100* | -10
O=C(NC1=NC2CCCCC2N1)c1ccccc1 (centres undefined) | 2 | -4 | 1 | 0.7 | 32 | 7
Cc1onc(-c2c(F)cccc2Cl)c1C(=O)OCN1C(=O)c2ccccc2C1=O | 42 | x | 0.6 | 0.4 | 56* | x
O=C1OCCC1S(=O)(=O)c1ccc2ccccc2c1 (centres undefined) | -402 | -8 | 5* | 0.7 | 32 | 11
CCc1ccccc1NC(=O)CN(c1cccc(OC)c1)S(C)(=O)=O | 63* | 3 | 0.4 | 0.1 | 86* | -5
CCCCCOc1ccc2oc(=O)c3c(c2c1)CCCN3C(=O)CN1CCCC(C(=O)OCC)C1 (centres undefined) | 94* | 16 | 0.1 | 0.2 | 76* | -21
COc1ccc(-c2noc(CCC(=O)Nc3ccc(C)c(C)c3)n2)cc1 | 58* | -15 | 0.4 | 0.6 | 39 | 17
COc1ccc(NC(=O)c2c(-c3ccccc3)noc2C)c(OC)c1 | 31 | 15 | 0.7 | 0.5 | 46 | -13
Cc1ccc(CN(C)C(=O)C2CCCN2C(=O)c2cccs2)o1 (centres undefined) | 14 | -7 | 0.9 | 0.4 | 57* | 8
CN(C)c1ccc(CN(C(=O)C2COc3ccccc3O2)C2CCS(=O)(=O)C2)cc1 (centres undefined) | 65* | 1 | 0.3 | 0.1 | 94* | 0
COc1cccc(C(=O)Nc2ccc(C(=O)O)cc2)c1 | 0 | -14 | 1 | 0.7 | 29 | 13
CCn1cc(C(=O)NC(=S)Nc2cccc(O)c2)cn1 | -68 | -18 | 1.7 | 0.4 | 65* | 19
Cc1occc1C(=O)Nc1ccc(S(=O)(=O)N2CCN(C)CC2)cc1 | 21 | -2 | 0.8 | 0.8 | 16 | 3
Cc1ccc(C(=O)NCCCCNC(=O)c2ccc(C)o2)o1 | -11 | -1 | 1.1 | 1.2 | -17 | 2
O=C(CSc1nnc(CCCO)n1-c1ccccc1)NCCc1ccccc1 | 10 | 0 | 0.9 | 0.8 | 21 | 4
Cc1cccc(OCCn2c(=S)[nH]c3ccccc32)c1 | x | 0 | x | x | x | 6
O=C(Nc1ccc(NC(=O)C2CC2)nc1)c1ccncc1 | 56* | -10 | 0.4 | 0.9 | 13 | 11
SMILES | CYP2C9 inhib | sEH activator | CYP2C9 act | CYP2C19 activ | CYP2C19 inhib | sEH inh
COc1ccc2nc(NS(=O)(=O)c3ccc(NC(C)=O)cc3)sc2c1 | 30 | x | 0.7 | 1.1 | -12 | x
COc1ccc(CCNC(=O)c2cnn3c(C(F)F)cc(C)nc23)cc1OC | 47 | x | 0.5 | 0.5 | 52* | x
C=CCS/C(=N\n1cnc2ccccc2c1=O)N1CCCCC1 | 51* | -7 | 0.5 | 0.8 | 16 | 8
CC(=O)/C=C1/SC(CC(=O)O)C(=O)N1c1ccccc1 (centres undefined) | x | 4 | x | x | x | -3
c1cc2c(cc1CN1CCOCC1)OCO2 | 6 | 17 | 0.9 | 0.7 | 30 | -14
CCC(=O)N(CCc1ccccc1)Cc1cc2cc3c(cc2[nH]c1=O)OCO3 | 12 | 2 | 0.9 | 0.9 | 8 | -4
C=C(C)Cn1c(SCC)nc2ccccc2c1=O | 35 | 4 | 0.7 | 0.1 | 88* | -7
Brc1ccc(Nc2nc3ccccc3n3nnnc23)cc1 | 16 | 7 | 0.8 | 1 | 4 | -5
C=CCNc1oc(/C=C/c2ccccc2)nc1C#N | 74* | 15 | 0.3 | 0.3 | 68* | -13
COCCCn1cnc2c(c1=O)c1nc3ccccc3nc1n2CCc1ccccc1 | 58* | 0 | 0.4 | 0.6 | 40 | 1
COc1ccc(Cl)cc1NC(=O)CN(C(=O)c1ccco1)C1CCCCC1 | 48 | -6 | 0.5 | 0.5 | 46 | 7
c1ccc(Cc2nnc3sc(-c4ccc5c(c4)OCO5)nn23)cc1 | x | -9 | x | x | x | 12
N#CC(c1ccc(Cl)cc1)c1ccc(Cl)nn1 (centres undefined) | 5 | -6 | 0.9 | 0.5 | 53* | 4
Cc1ccc(-c2nsc3c(N4CCC(C(N)=O)CC4)ncnc23)cc1 | 16 | x | 0.8 | 1 | 4 | x
CC1CCCCN1C(=O)/C(=C\c1ccccc1)c1ccccc1 (centres undefined) | 84* | 3 | 0.2 | 0.5 | 49 | -2
CCC(=O)N1CCN(c2ccccc2NC(=O)COc2cccc(C)c2)CC1 | 58* | -5 | 0.4 | 0.6 | 40 | 5
COCCNS(=O)(=O)c1cccc2cccnc12 | -56 | 8 | 1.6 | 0.9 | 9 | -4
CCOc1ccc(C(=O)CCc2nc3ccccc3s2)cc1 | 91* | -6 | 0.1 | 0.4 | 56* | 9
COC(=O)C(Cc1ccccc1)NC(=O)CSc1nc(N)cc(=O)[nH]1 (centres undefined) | 8 | x | 0.9 | 1 | 1 | x
CC1CCc2cc(F)ccc2N1C(=O)c1cnc2sccn2c1=O (centres undefined) | -3 | 0 | 1 | 1 | -2 | 3
Cn1c(=O)cc(OCC(=O)Nc2ccccn2)c2ccccc21 | 35 | -3 | 0.7 | 0.5 | 53* | 4
Cc1cc(NC2CCCCC2)nc(-c2ccccc2O)n1 | 57* | -2 | 0.4 | 0.9 | 7 | -1
O=C(c1ccco1)N1CCN(C(c2ccccn2)c2nnnn2C2CCCC2)CC1 (centres undefined) | x | -6 | x | x | x | 4
Cc1cc(NC(=O)c2cccc(S(=O)(=O)N3CCOCC3)c2)c2ccccc2n1 | -15 | x | 1.2 | 1 | 3 | x
CCCOc1ccccc1-n1sc2c(c1=S)-c1cc(OC)cc3c1N(C(=O)C3=O)C2(C)C | 80* | 11 | 0.2 | 0.4 | 62* | -10
COc1cc(NC(=O)COc2ccc(-n3cnnn3)cc2)c(OC)cc1Cl | -20 | -3 | 1.2 | 0.9 | 14 | 0

Assay outcomes as filed in PubChem BioAssay.
